Pf Dd2 growth = inhibitors of Plasmodium falciparum Dd2 growth; P. falciparum Dd2 growth, SYBR Green, 72 h; Potency, µM (titrated, usually from 28.9 µM), for inactives: at the top dose activity, negative = inhibition, hits mostly inhibitors; actives 4.3% (n = 120,000); AID 1347417; active = well fitted inhibition curve with a large enough effect;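 note: plate controls were DMSO vehicle for no effect and reference drug for full effect; nearly all actives have a fitted effect of over 65% in size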
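Readout: SYBR Green fluorescence, 485 nm excitation, 535 nm emission, after ~16 h lysis at 37C. Before that, Dd2-infected red cells (2.5% hematocrit) grew 72 h with compound, 29 uM top final concentration.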
Starred values were filed as active, the others as inactive; [ ] = dose if it differs, or a comment. This is one part of a sample in which hits are shown more often than they occur. Potency is the fitted concentration of half-maximal effect.

For CN1C[C@@H](NC(=O)c2ccc(F)cc2)C[C@H]1c1nc(-c2ccncc2)no1 the results were Pf Dd2 growth inactive.
For Cc1cnn(C2(C(=O)O)CCN(C(=O)c3cc(C)nc(C)n3)CC2)c1 the results were Pf Dd2 growth -12.5%.
Screening CNC(=O)c1cccc(-c2cnc(Nc3cccnc3OC)c3c2CCO3)c1 returned Pf Dd2 growth inactive.
COc1ccc(-c2onc(C)c2C)cc1S(=O)(=O)N1CCC(C)CC1 was read as Pf Dd2 growth 14.8%.
`COc1ccc(CN2C(=O)CO[C@H](c3ccc(NC(=O)NC(C)(C)C)cc3)[C@H]2CO)cc1` gave Pf Dd2 growth inactive.
Screening CCCN1C(=O)c2[nH]nc(-c3ccc(F)cc3)c2C1c1ccccn1 (stereo not given) returned Pf Dd2 growth -15.0%.
Screening CN1CCC2(CC1)CCN(Cc1ccc(OCC(O)CN3CCCCC3)cc1)C2 (stereo not given) returned Pf Dd2 growth -12.6%.
O=C(NCCOc1ccccc1)c1cnc2n1CCN(Cc1ccccc1O)CC2 was read as Pf Dd2 growth 0.6%[44.1 µM].
O=C(C1CCC(=O)N(C2CCCCCC2)C1)N1Cc2ccccc2C1 (stereo not given) was read as Pf Dd2 growth -12.4%.
For O=C(CCC1CCCC1)N1CCC2(CC1)CC(N(Cc1ccc(F)cc1)C1CC1)CCO2 (stereo not given) the results were Pf Dd2 growth 3.55µM*.
`COc1ccc(NC(=O)c2ccc3c(c2)OCCN(c2ccccc2)C3)cn1` gave Pf Dd2 growth -23.8%[44.1 µM].
CCOC(=O)c1cnc2c(ccc3ccccc32)c1Nc1ccc(C(C)=O)cc1 was read as Pf Dd2 growth 5.01µM*.
For Cc1cccc(-c2nc3cc(C)ccc3cc2CN2CCN(CCCO)CC2)c1 the results were Pf Dd2 growth inactive.
`CC(C)c1ccc(Nc2c(-c3ccccn3)nc3ccccn23)cc1` gave Pf Dd2 growth 4.47µM*.
O=C(O)CCCC(=O)N1Cc2ccccc2CC2(CCCN(CC3CCCCC3)C2)C1 (stereo not given) was read as Pf Dd2 growth 6.5%.
`Clc1ccc(CN2CCN(c3ncnc4sc5c(c34)CCCC5)CC2)cc1Cl` gave Pf Dd2 growth 43.5%.
Screening CC(C)NC(=O)NCC1CCCN(Cc2ccc3c(c2)OCCO3)C1 (stereo not given) returned Pf Dd2 growth -10.0%.
For O=C(Nc1ccc(F)cc1)c1ccc(-n2cnnc2)cc1 the results were Pf Dd2 growth 25.8%.
For COc1ccc(N2CCN(CCCNC(=O)c3cc(Nc4ccccc4OC)nc4ccccc34)CC2)cc1 the results were Pf Dd2 growth -15.5%.
For O=C(Nc1cccc(C(F)(F)F)c1)N1CCC(n2cnnc2C2CC2)C1 (stereo not given) the results were Pf Dd2 growth 47.5%.
Screening N[C@@H]1CC[C@H](C(=O)NCc2csc(N3CCCC3)n2)C1 returned Pf Dd2 growth 11.2µM*.
For O=C(c1cc(-c2ccc(Br)cc2)n[nH]1)N1CCN(S(=O)(=O)c2ccc(Br)cc2)CC1 the results were Pf Dd2 growth 8.91µM*.
Screening Cc1cnc(C2CCN(C(=O)NC(C)C)C2)n1C(C)C (stereo not given) returned Pf Dd2 growth 17.1%.
`COc1ccc(C(=O)N2CCCC3(C2)C(=NC2CCCCC2)NC(=O)N3c2cc(F)cc(F)c2)cc1` (stereo not given) gave Pf Dd2 growth -9.8%.
`Cc1ccc(CN2C(=O)c3ccccc3Sc3ccc(C(=O)NC4CCCC4)cc32)cc1` gave Pf Dd2 growth -4.7%.
Screening CCOc1ccc(C(=O)NCCn2cccc2-c2nc(-c3ccccc3)no2)cc1OCC returned Pf Dd2 growth 10µM*.
`CNC(=O)c1cc[nH]c1C1CCCN(C(=O)C2CC=CCC2)C1` (stereo not given) gave Pf Dd2 growth 7.3%.
Screening Cc1c(CNC2CCCCCC2)c(C(=O)O)c(C)n1Cc1ccc(F)cc1 returned Pf Dd2 growth 8.3%[5.79 µM].
`COc1ccc(-c2noc(N3CCC(C(=O)N(C)c4cc(Cl)ccc4OC)CC3)n2)cc1` gave Pf Dd2 growth 10µM*.
Screening COc1ccc2c(c1)-c1nc(NC(=O)c3ccccc3F)sc1CC2 returned Pf Dd2 growth -16.2%.
`Cc1cc(C[C@@H]2COC[C@@H]2NC(=O)c2cn(C)c3ccccc23)on1` gave Pf Dd2 growth -4.1%.
Screening COc1ccc(CCNC(=O)CCn2c(=O)c3ccccc3n(CC(=O)Nc3cc(Cl)ccc3C)c2=O)cc1OC returned Pf Dd2 growth inactive.
For Cc1ccc(C(=O)NC2CCCN(c3cc(-c4ccc(F)cc4)[nH]n3)C2)cc1 (stereo not given) the results were Pf Dd2 growth -0.9%.
Screening CN(Cc1cccc(CCN)c1)Cc1cccc2ncccc12 returned Pf Dd2 growth 7.08µM*.
`CCCS(=O)(=O)N1CCC(F)(c2nc(-c3ccccc3)no2)CC1` gave Pf Dd2 growth -13.6%.
`Cc1c(C(=O)OC2CCC(C)CC2)[nH]c2c1C(=O)CC(c1ccc(F)cc1)C2` (stereo not given) gave Pf Dd2 growth -16.8%.
For COC(=O)[C@@H]1Cc2ncn(Cc3ccc(OC)cc3)c2CN1C(=O)c1ccc(C#N)cc1 the results were Pf Dd2 growth inactive.
Screening O=C1[C@@H]2C[C@@H](CN2C(=O)Cc2ccccc2)Oc2ccccc2N1CC1CC1 returned Pf Dd2 growth -21.8%[44.1 µM].
For CN1CCCCC(CC(=O)Nc2ccc3c(c2)OCCO3)C1=O (stereo not given) the results were Pf Dd2 growth -18.1%.
Screening OC[C@@H]1CNC[C@H]1C1CCN(Cc2cccc(C(F)(F)F)c2)CC1 returned Pf Dd2 growth inactive.
Screening CCOc1ccc2c(n1)CCN(C(=O)C1(c3ccccc3)CC1)C2 returned Pf Dd2 growth 10µM*.
For COc1ccc(-c2nc3sc(CCNC(=O)c4ccc(C(C)(C)C)cc4)c(C)n3n2)cc1 the results were Pf Dd2 growth 1.12µM*.
For CN1CCC(N2CCOC[C@H]2c2ncc(C(C)(C)C)[nH]2)CC1 the results were Pf Dd2 growth 9.1%[44.1 µM].
Screening c1ccc(COc2ccc(CN3CCSCC3)cc2)nc1 returned Pf Dd2 growth -1.3%.
Screening O=C(c1ccc(F)cc1)N1CCC(Cc2nncn2-c2ccccc2)CC1 returned Pf Dd2 growth -3.6%.
For O=C(c1ccccc1F)N1CCC(c2nn(Cc3ccccc3)c(=O)[nH]2)CC1 the results were Pf Dd2 growth 26.6%.
Cc1cn2nc(C(=O)Nc3ccc(N(C)C)cc3)cc2c(N2CCCC2)n1 was read as Pf Dd2 growth 0.631µM*.
Screening CCOc1ccc(-c2nnc(SCC(=O)NC3CCCC3)nc2-c2ccc(OCC)c(OC)c2)cc1OC returned Pf Dd2 growth 90.6%.
`CCOc1ccc(C(=O)N[C@H](c2ccc(OC)c(F)c2)C2CC(O)C2)o1` (stereo not given in full) gave Pf Dd2 growth -8.4%.
Screening COc1ccc(-c2c(C)c3ccc(O)c(CN4CCOCC4)c3oc2=O)cc1OC returned Pf Dd2 growth -16.5%.
`Cn1ccc2c(C(=O)NCCc3cnc[nH]3)nc(-c3ccccc3)cc21` gave Pf Dd2 growth -27.8%[44.1 µM].
`COCC(=O)N1CC[C@H]2CC(=O)N(CCc3cccc(OC)c3OC)CC[C@H]2C1` gave Pf Dd2 growth -15.1%[44.1 µM].
Screening CN(C)Cc1nnc(C2CC(Nc3cncc(C(=O)N(C)C)n3)C2)n1C (stereo not given) returned Pf Dd2 growth -3.7%.
`O=C1Nc2ccccc2CN(CC2CCCCC2)C12CCNCC2` gave Pf Dd2 growth 11.2µM*.

Compound activity deposited in PubChem by National Center for Advancing Translational Sciences (NCATS).
